Results: PubChem BioAssay (EPA / NIEHS)
Inconclusive results are not listed. Calls of active or inactive are those of the source. The calls were made as follows, unless noted: active = hit-call score of the fitted dose curve at least 0.9, where 1 is the maximum; inconclusive = response in the unintended direction; inactive = score below 0.9.

Columns and labels:
[1] = ATG_TGFb_CIS: Attagene CIS-FACTORIAL HepG2 Assay for human Transforming Growth Factor (TGF) (AID 2282967; active = hit-call score of the fitted dose curve at least 0.9, where 1 is the maximum; inactive = score below 0.9); settings: HepG2 Attagene CIS TGFb reporter, mRNA transcription; actives raise or lower the signal
How it was run: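 Endogenous TGFB1-linked transcription factor activity read as reporter mRNA via RT-PCR and capillary electrophoresis, 24 h after dosing transiently transfected HepG2 cells. Gain or loss of signal fitted relative to DMSO.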

[2] = ATG_VDRE_CIS: Attagene CIS-FACTORIAL HepG2 Assay for human Vitamin D Receptor Element (VDRE) (AID 2282968; active = hit-call score of the fitted dose curve at least 0.9, where 1 is the maximum; inactive = score below 0.9); settings: HepG2 VDRE cis-reporter transcription, actives raise or lower the signal
How it was run: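 In transiently transfected HepG2 liver cells, gain or loss of reporter mRNA after 24 h exposure is scored relative to DMSO, using fluorescence detection by capillary electrophoresis of RT-PCR products.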

[3] = target: X-box-binding protein 1 (Homo sapiens) (UniProt P17861); assay: ATG_Xbp1_CIS: Attagene CIS-FACTORIAL HepG2 Assay for human X-box Binding Protein 1 (XBP1) (AID 2282972; active = hit-call score of the fitted dose curve at least 0.9, where 1 is the maximum; inactive = score below 0.9); settings: HepG2 XBP1 cis-element reporter, Attagene multiplex; actives raise or lower the signal
X-box-binding protein 1 (Homo sapiens), sequence (P17861 whole entry, looked up): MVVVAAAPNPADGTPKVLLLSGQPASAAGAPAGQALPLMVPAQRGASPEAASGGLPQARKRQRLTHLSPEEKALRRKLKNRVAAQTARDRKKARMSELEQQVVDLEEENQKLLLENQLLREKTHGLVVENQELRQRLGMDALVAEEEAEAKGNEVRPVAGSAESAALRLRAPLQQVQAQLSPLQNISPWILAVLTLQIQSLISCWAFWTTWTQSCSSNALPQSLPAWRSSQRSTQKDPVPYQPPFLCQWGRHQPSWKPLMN
How it was run: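 HepG2 cells transiently transfected with cis-regulated multiple reporter transcription units; endogenous transcription factor activity measured 24 hours after chemical dosing. Reporter mRNA quantified by RT-PCR, 6-FAM primer extension, HpaI digestion and capillary electrophoresis; bidirectional fitting versus DMSO.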

[4] = ATG_M_19_TRANS: Attagene TRANS-FACTORIAL HepG2 Assay for M19 Transcription Factor (Internal Marker) (AID 2282974); settings: HepG2 Attagene TRANS-FACTORIAL M19 internal marker reporter
How it was run: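 Background-control readout: after 24 h chemical exposure of transfected HepG2 carrying GAL4-driven reporter units, RNA was reverse-transcribed, amplified, fluorescently labeled and sized by capillary electrophoresis; gain-of-signal fit against DMSO.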

[5] = ATG_GAL4_TRANS: Attagene TRANS-FACTORIAL HepG2 Assay for GAL4 (Internal Marker) (AID 2282976); settings: HepG2 Attagene TRANS GAL4 internal marker reporter
How it was run: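 In transfected human HepG2 liver cells dosed 24 h, GAL4 reporter mRNA serves as a baseline marker. Detection by RT-PCR with fluorescent capillary electrophoresis, activity fitted upward relative to DMSO.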

[6] = target: Bile acid receptor (Homo sapiens) (UniProt Q96RI1); assay: ATG_FXR_TRANS: Attagene TRANS-FACTORIAL HepG2 Assay for Farnesoid X Receptor (FXR) (AID 2282979); settings: HepG2 Attagene TRANS FXR-GAL4 reporter transcription;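 also: hits raise reporter mRNA above DMSO so AC50 marks FXR activation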
Bile acid receptor (Homo sapiens), sequence (Q96RI1 whole entry, looked up, the tested form may be a part): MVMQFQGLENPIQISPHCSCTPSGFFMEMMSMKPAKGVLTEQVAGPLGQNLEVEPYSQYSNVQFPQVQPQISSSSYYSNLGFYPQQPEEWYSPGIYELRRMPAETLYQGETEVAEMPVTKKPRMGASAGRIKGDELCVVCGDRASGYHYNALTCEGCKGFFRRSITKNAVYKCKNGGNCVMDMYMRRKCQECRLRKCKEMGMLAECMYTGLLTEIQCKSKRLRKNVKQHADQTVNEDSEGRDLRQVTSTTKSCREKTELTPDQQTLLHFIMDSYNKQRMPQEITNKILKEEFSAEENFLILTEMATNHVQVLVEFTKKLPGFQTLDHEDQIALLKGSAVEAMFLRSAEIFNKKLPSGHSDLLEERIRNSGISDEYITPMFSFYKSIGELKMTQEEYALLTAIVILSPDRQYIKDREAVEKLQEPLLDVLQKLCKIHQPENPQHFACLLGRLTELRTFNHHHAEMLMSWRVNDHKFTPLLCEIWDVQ
How it was run: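 Reporter transcripts from transfected HepG2 cells were measured 24 h after dosing, using RT-PCR with capillary electrophoresis of 6-FAM-labelled fragments. The read-out reflects activity of exogenous FXR-Gal4 chimera on GAL4-UAS units, with induction relative to DMSO.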

[7] = target: Oxysterols receptor LXR-beta (Homo sapiens) (UniProt P55055); assay: ATG_LXRb_TRANS: Attagene TRANS-FACTORIAL HepG2 Assay for human Liver X Receptor beta (LXRb) (AID 2282981); settings: HepG2 Attagene TRANS GAL4-LXRb reporter, mRNA
How it was run: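 Cells: HepG2, transiently transfected with GAL4-UAS reporter units plus LXRb-Gal4 fusion. Treatment: 24 h. Detection: reporter mRNA by RT-PCR, 6-FAM labelling, HpaI digestion, capillary electrophoresis.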

[8] = target: Hepatocyte nuclear factor 4-alpha (Homo sapiens) (UniProt P41235); assay: ATG_HNF4a_TRANS: Attagene TRANS-FACTORIAL HepG2 Assay for human Hepatocyte Nuclear Factor 4 alpha (HNF4a) (AID 2282982); settings: HepG2 HNF4a transactivation reporter, mRNA readout
How it was run: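 Transfected HepG2 reporter cells are dosed for 24 h; reporter RNA is reverse-transcribed, amplified, fluorescently labelled and HpaI-digested before CE sizing. Positive-direction fit against DMSO.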

[9] = ATG_M_06_TRANS: Attagene TRANS-FACTORIAL HepG2 Assay for M06 Transcription Factor (Internal Marker) (AID 2282983); settings: HepG2 Attagene TRANS M06 internal marker reporter
How it was run: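 Cells: HepG2, transient multi-reporter transfection. Exposure: 24 h. Detection: RT-PCR, 6-FAM labelling, HpaI digestion (2 h, 37 °C), capillary electrophoresis. Baseline: DMSO.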

[10] = ATG_M_32_TRANS: Attagene TRANS-FACTORIAL HepG2 Assay for M32 Transcription Factor (Internal Marker) (AID 2282984); settings: HepG2 Attagene TRANS M32 internal marker reporter;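 also: transcript level of a background control reporter unit measured by RT-PCR and capillary electrophoresis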
How it was run: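 Using transiently transfected HepG2 cells exposed to test chemicals for 24 h, reporter transcripts are converted to labelled cDNA fragments and quantified by capillary electrophoresis. DMSO defines the activity baseline.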

[11] = target: Nuclear receptor subfamily 4 group A member 2 (Homo sapiens) (UniProt P43354); assay: ATG_NURR1_TRANS: Attagene TRANS-FACTORIAL HepG2 Assay for human Nuclear Receptor Related Protein 1 (NURR1) (AID 2282985); settings: HepG2 Attagene TRANS reporter, mRNA readout
Nuclear receptor subfamily 4 group A member 2 (Homo sapiens), sequence (P43354 whole entry, looked up): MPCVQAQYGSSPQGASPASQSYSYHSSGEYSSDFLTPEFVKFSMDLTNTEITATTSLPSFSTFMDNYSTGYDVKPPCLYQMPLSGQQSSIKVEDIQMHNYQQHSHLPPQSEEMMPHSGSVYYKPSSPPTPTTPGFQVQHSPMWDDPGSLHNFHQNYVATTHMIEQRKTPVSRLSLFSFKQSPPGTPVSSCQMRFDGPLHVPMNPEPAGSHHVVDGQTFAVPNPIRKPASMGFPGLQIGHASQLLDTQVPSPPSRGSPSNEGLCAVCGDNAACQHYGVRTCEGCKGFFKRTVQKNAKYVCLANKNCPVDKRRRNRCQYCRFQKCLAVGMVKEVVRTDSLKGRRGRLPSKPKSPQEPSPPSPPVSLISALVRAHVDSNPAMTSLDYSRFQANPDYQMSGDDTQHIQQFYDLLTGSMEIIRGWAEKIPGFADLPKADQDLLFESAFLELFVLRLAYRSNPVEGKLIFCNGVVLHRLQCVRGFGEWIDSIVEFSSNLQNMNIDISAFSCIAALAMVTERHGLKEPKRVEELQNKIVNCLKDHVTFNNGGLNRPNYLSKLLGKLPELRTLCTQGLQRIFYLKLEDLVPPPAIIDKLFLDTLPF
How it was run: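 Cells: HepG2, transiently transfected. Exposure: 24 h. Detection: fluorescence of labelled RT-PCR products separated by capillary electrophoresis; upward fit versus DMSO.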

[12] = target: Transcriptional activator Myb (Homo sapiens) (UniProt P10242); assay: ATG_Myb_CIS: Attagene CIS-FACTORIAL HepG2 Assay for human Myeloblastosis (Myb) Proto-Oncogene Transcription Factor (AID 2282986; active = hit-call score of the fitted dose curve at least 0.9, where 1 is the maximum; inactive = score below 0.9); settings: HepG2 Attagene CIS-FACTORIAL Myb reporter transcription; actives raise or lower the signal
Transcriptional activator Myb (Homo sapiens), sequence (P10242 whole entry, looked up): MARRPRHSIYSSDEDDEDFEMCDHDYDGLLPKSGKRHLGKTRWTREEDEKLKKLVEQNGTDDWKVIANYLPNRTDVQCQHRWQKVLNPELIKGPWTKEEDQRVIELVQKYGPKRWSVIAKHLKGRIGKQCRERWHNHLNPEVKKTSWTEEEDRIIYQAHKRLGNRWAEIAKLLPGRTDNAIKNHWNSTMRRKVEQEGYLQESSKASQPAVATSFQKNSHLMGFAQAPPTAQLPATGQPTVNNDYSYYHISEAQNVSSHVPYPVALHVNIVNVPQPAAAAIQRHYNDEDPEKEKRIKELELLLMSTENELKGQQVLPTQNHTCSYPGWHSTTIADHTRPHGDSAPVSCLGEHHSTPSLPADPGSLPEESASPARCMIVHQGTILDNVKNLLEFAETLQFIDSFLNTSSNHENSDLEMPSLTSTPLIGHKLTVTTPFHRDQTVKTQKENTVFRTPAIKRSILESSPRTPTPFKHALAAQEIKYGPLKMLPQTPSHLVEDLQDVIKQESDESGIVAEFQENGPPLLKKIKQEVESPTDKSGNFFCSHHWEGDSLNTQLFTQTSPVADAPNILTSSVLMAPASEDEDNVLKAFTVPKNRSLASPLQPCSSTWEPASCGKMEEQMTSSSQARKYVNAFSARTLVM
How it was run: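 Reporter mRNA is quantified by RT-PCR and capillary electrophoresis 24 h after dosing HepG2 cells transfected with cis-regulated reporter units, which track endogenous transcription factor activity. Gain and loss of signal are fitted versus DMSO baseline.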

[13] = target: Nuclear respiratory factor 1 (Homo sapiens) (UniProt Q16656); assay: ATG_NRF1_CIS: Attagene CIS-FACTORIAL HepG2 Assay for human Nuclear Respiratory Factor 1 (NRF1) Orphan Gene (AID 2282987; active = hit-call score of the fitted dose curve at least 0.9, where 1 is the maximum; inactive = score below 0.9); settings: HepG2 NRF1 cis-element reporter, Attagene multiplex; actives raise or lower the signal
Nuclear respiratory factor 1 (Homo sapiens), sequence (Q16656 whole entry, looked up): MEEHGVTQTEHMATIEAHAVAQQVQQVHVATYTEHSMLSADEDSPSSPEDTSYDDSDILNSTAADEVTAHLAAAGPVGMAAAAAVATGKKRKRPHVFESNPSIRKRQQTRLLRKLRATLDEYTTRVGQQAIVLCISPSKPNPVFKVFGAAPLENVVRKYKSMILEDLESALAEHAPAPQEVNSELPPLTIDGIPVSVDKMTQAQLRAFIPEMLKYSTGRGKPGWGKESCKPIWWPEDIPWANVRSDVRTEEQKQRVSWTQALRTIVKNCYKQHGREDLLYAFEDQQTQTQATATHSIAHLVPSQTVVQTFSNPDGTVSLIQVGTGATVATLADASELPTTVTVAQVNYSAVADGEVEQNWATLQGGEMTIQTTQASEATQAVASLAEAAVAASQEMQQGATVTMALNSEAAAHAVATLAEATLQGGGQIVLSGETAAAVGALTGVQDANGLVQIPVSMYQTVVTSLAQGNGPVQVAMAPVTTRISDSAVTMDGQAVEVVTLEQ
How it was run: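 Endogenous NRF1-driven reporter transcription in transfected HepG2 cells after 24 h treatment. Readout: RT-PCR products, 6-FAM labelled and resolved by capillary electrophoresis; changes fitted both directions relative to DMSO.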

[14] = target: Nuclear receptor subfamily 1 group I member 3 (Homo sapiens) (UniProt Q14994); assay: ATG_CAR_TRANS: Attagene TRANS-FACTORIAL HepG2 Assay for human Constitutive Androstane Receptor (CAR) (AID 2282969); settings: HepG2 Attagene TRANS-FACTORIAL CAR reporter;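 also: activators raise reporter mRNA above DMSO so AC50 marks induction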
Nuclear receptor subfamily 1 group I member 3 (Homo sapiens), sequence (Q14994 whole entry, looked up, the tested form may be a part): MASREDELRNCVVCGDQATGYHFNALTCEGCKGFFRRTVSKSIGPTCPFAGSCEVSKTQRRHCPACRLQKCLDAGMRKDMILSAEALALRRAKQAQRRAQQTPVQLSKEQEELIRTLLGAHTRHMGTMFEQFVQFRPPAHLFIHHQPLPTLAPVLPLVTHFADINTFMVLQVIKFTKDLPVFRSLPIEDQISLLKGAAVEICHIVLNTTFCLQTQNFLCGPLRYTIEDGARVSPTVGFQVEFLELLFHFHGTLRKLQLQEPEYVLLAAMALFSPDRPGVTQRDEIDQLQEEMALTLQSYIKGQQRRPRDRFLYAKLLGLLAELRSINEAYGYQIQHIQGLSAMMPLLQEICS
How it was run: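 Readout is reporter mRNA induction, quantified by fluorescent primer extension and capillary electrophoresis after RT-PCR. Cells were HepG2 transiently carrying chimeric NR-Gal4 constructs with GAL4-UAS reporters, treated for 24 h; activity scored upward from DMSO.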

[15] = target: Estrogen receptor (Homo sapiens) (UniProt P03372); assay: ATG_ERa_TRANS: Attagene TRANS-FACTORIAL HepG2 Assay for human Estrogen Receptor alpha (ERa) (AID 2282970); settings: HepG2 Attagene TRANS ERa GAL4 reporter, mRNA
Estrogen receptor (Homo sapiens), sequence (P03372 whole entry, looked up, the tested form may be a part): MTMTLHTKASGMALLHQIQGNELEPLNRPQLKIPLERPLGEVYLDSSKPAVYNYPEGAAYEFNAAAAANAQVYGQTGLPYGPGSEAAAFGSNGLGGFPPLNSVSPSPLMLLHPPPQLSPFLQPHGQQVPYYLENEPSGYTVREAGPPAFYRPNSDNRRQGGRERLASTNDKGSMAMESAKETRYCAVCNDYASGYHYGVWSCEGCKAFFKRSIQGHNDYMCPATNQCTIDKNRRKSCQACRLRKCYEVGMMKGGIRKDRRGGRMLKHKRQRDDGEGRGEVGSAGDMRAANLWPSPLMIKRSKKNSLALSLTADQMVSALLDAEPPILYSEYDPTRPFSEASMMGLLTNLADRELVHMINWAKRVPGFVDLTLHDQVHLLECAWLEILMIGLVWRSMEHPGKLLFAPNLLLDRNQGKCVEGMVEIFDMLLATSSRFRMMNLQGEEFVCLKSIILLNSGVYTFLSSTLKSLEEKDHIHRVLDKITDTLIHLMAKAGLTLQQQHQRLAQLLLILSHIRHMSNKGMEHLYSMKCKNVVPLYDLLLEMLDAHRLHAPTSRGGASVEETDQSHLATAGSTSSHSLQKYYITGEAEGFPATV
How it was run: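 Cells: HepG2, transiently transfected. Construct: GAL4-UAS reporter units regulated by exogenous NR-Gal4 chimeras. Time: 24 h. Detection: reporter mRNA by RT-PCR, capillary electrophoresis, fluorescence. Baseline: DMSO, upward fitting.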

[16] = target: Oxysterols receptor LXR-alpha (Homo sapiens) (UniProt Q13133); assay: ATG_LXRa_TRANS: Attagene TRANS-FACTORIAL HepG2 Assay for human Liver X Receptor alpha (LXRa) (AID 2282980); settings: HepG2 Attagene TRANS reporter, LXRa transactivation
Oxysterols receptor LXR-alpha (Homo sapiens), sequence (Q13133 whole entry, looked up, the tested form may be a part): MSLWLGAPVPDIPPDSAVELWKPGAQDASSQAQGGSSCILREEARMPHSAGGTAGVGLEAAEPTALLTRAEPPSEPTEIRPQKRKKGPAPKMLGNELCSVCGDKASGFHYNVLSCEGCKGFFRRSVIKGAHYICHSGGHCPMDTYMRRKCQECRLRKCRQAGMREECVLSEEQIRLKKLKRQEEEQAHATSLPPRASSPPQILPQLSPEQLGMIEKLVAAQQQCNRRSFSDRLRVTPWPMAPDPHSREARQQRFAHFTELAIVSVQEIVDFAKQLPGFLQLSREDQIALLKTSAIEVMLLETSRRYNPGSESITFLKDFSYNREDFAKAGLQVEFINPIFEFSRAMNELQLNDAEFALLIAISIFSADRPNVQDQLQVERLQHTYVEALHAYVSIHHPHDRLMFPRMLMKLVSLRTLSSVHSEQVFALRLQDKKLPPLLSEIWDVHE
How it was run: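 Chemical-induced reporter mRNA measured by RT-PCR with fluorescent labelling and capillary electrophoresis after 24 h dosing of transiently transfected HepG2 cells expressing exogenous NR-Gal4 chimeras; increases scored against DMSO baseline.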

[17] = target: Glucocorticoid receptor (Homo sapiens) (UniProt P04150); assay: ATG_GR_TRANS: Attagene TRANS-FACTORIAL HepG2 Assay for human Glucocorticoid Receptor (GR) (AID 2282978); settings: HepG2 Attagene TRANS GR reporter, mRNA transcription;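 also: activators score as hits since higher reporter transcript over DMSO is fitted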
Glucocorticoid receptor (Homo sapiens), sequence (P04150 whole entry, looked up, the tested form may be a part): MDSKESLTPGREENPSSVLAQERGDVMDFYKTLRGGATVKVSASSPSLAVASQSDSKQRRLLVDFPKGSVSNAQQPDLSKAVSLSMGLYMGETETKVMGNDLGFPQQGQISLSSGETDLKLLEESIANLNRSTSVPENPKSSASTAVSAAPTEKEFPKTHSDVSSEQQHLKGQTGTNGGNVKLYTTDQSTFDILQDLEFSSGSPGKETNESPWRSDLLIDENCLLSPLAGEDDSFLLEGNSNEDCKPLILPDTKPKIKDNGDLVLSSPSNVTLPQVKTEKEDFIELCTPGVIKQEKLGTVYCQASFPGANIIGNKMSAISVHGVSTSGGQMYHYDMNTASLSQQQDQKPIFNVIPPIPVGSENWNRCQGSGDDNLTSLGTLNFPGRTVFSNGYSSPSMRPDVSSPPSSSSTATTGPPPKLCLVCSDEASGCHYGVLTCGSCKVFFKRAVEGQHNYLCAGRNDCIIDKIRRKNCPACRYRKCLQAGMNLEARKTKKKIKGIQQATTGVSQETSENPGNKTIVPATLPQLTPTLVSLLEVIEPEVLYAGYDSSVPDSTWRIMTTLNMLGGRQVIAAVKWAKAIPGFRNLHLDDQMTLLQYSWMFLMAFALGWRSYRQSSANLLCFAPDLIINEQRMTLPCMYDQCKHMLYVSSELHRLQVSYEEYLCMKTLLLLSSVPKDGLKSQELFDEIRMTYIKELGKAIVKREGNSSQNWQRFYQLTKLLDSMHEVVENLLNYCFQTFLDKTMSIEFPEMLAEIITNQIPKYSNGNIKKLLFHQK
How it was run: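 Readout is reporter transcript from a chimeric GR-Gal4 acting on GAL4-UAS in transfected human HepG2 liver cells after 24 h exposure, quantified by RT-PCR and capillary electrophoresis. Activation fitted upward against DMSO.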

[18] = target: Androgen receptor (Homo sapiens) (UniProt P10275); assay: ATG_AR_TRANS: Attagene TRANS-FACTORIAL HepG2 Assay for human Androgen Receptor (AR) (AID 2282973); settings: HepG2 Attagene TRANS-FACTORIAL AR reporter transcription
How it was run: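 Transcriptional activity of an exogenous AR–Gal4 fusion read as GAL4-UAS reporter transcript levels in transfected human HepG2 cells after 24 h dosing. Detection via RT-PCR, 6-FAM labelling, HpaI digest and capillary electrophoresis; increase over DMSO baseline.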

SMILES | outcome [1] | outcome [2] | outcome [3] | outcome [4] | outcome [5] | outcome [6] | outcome [7] | outcome [8] | outcome [9] | outcome [10] | outcome [11] | outcome [12] | outcome [13] | outcome [14] | outcome [15] | outcome [16] | outcome [17] | outcome [18] | AC50 [15]
O=C(O)C(F)(F)C(F)(F)C(F)(F)C(F)(F)C(F)(F)C(F)(F)F | inactive | inactive | inactive | inactive | inactive | inactive | inactive | inactive | inactive | inactive | inactive | inactive | inactive |  |  |  |  |  | 
COc1ccc(C=O)cc1 | inactive |  | inactive | inactive |  |  |  | inactive | inactive |  |  |  | inactive | inactive | inactive | inactive |  |  | 
C[C@]12CC[C@H](O)CC1=CC[C@@H]1[C@@H]2CC[C@]2(C)C(=O)CC[C@@H]12 | inactive | inactive | inactive | inactive | inactive |  | inactive |  | inactive | inactive |  |  | inactive |  |  |  | inactive |  | 
Cl/C=C/Cl | inactive | inactive | inactive |  |  |  | inactive | inactive | inactive |  |  |  | inactive |  |  |  |  |  | 
CC(C)CCCCCCOC(=O)c1ccccc1C(=O)OCCCCCCC(C)C | inactive |  | inactive | inactive |  |  |  | inactive |  |  |  | inactive | inactive | inactive |  | inactive |  | inactive | 
O=C(Cc1ccccc1)c1ccccc1 | inactive |  | inactive | inactive |  | inactive |  |  | inactive | inactive |  |  | inactive | inactive |  |  | inactive |  | 22.7 µM (active)
O=Cc1cccc(Oc2ccccc2)c1 | inactive |  | inactive |  |  |  |  | inactive | inactive | inactive | inactive | inactive | inactive | inactive |  |  |  |  | 26.6 µM (active)
COc1ccc(OC)c(C=O)c1 | inactive | inactive | inactive | inactive | inactive |  |  | inactive |  | inactive | inactive | inactive | inactive |  |  | inactive | inactive |  | 
CC(=[OH+])/C=C(/C)[O-].CC(=[OH+])/C=C(/C)[O-].CC(=[OH+])/C=C(/C)[O-].[Al] | inactive | inactive | inactive | inactive | inactive |  | inactive | inactive | inactive |  | inactive | inactive | inactive |  |  |  |  |  | 
ClCC(Cl)CCl | inactive | inactive | inactive | inactive | inactive |  |  |  | inactive | inactive | inactive | inactive | inactive |  |  | inactive | inactive |  | 
